Sampled rows, rich in hits. Any-hit rate of the full collection: about 12%.
BAZ2B inh: BAZ2B (human) inhibition; Q9UIF8; AlphaScreen BAZ2B-H3K14Ac peptide displacement; Potency, µM (series often up to 114 µM), actives largely listed as inhibitors; 360,000 tested, 4.4% active; AID 504333; further: nearly all actives have a fitted effect of over 60% in size
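Inhibition is scored as reduced AlphaScreen emission. The BAZ2B/b-H3(5-23)K14Ac complex (50 nM each) in PBS pH 7.4, 0.01% Tween-20 meets compound (up to 110 uM) for 30 min at RT before bead addition.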
Sfp inh: blocks B. subtilis Sfp PPTase activity. Biochemical Sfp PPTase activity, qHTS. Potency, µM, usual class: inhibitors. 310,000 tested, 3.5% active;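 further: the enzyme is Sfp with the accession as filed and its product quenches rhodamine fluorescence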
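Reaction rates are the 30-min fluorescence difference (ex 525, em 598 nm) in wells containing 15 nM Sfp, 5 uM rhodamine-CoA and 12.5 uM BHQ-2-YbbR at pH 7.6 with 10 mM MgCl2.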
JMJD2A Tudor: inhibitors of human JMJD2A Tudor domain; Potency, µM (highest dose often 114 µM), usual class: inhibitors; AID 504339; 390,000 tested, 4.4% active; AlphaScreen JMJD2A-Tudor / H3K4me3 peptide binding; O75164; further: nearly all actives have a fitted effect of over 50% in size
HP1b chromo inh: blocks HP1-beta chromodomain binding to methylated histone tails; P83916; AlphaScreen HP1-beta / biotin-H3K9me3 peptide binding; Potency, µM (series often up to 114 µM), actives largely listed as inhibitors; 390,000 tested, 0.56% active; AID 540317; further: nearly all actives have a fitted effect of over 70% in size
Target sequence (P83916 whole entry, looked up): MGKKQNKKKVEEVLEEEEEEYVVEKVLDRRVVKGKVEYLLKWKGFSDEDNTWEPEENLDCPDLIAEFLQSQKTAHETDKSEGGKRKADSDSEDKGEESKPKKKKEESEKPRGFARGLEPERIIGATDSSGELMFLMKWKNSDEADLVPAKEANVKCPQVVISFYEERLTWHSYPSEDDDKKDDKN
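Compound inhibition of the preformed complex between 50 nM HP1-beta and 50 nM biotinylated H3K9me3 peptide was read by AlphaScreen. Buffer was PBS pH 7.4 with 0.01% Tween-20. Incubations ran 30 min at room temperature, with 10 ug/mL donor/acceptor beads.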
L3MBTL1 block: inhibitors of human L3MBTL1; Q9Y468; AlphaScreen L3MBTL1–H3K9me1 peptide binding; Potency, µM (titrated, usually from 57.1 µM), hits mostly inhibitors; 230,000 tested, 0.66% active; AID 485360; further: nearly all actives have a fitted effect of over 60% in size
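First, the protein-peptide complex forms for 30 min at room temperature (L3MBTL1 50 nM, biotinylated H3K9me1 peptide 75 nM). Next, compounds are pin-transferred and incubated 30 min. Finally, AlphaScreen beads are added and read after 30 min.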
G9a block: G9a (human) methyltransferase inhibition. G9a H3K9 monomethylation, AlphaScreen, 2 h. Potency, µM (titrated, usually from 102 µM), usual class: inhibitors. 350,000 tested, 8.8% active. AID 504332; further: nearly all actives have a fitted effect of over 75% in size
Target sequence (Q96KQ7 913-1193 limits assumed): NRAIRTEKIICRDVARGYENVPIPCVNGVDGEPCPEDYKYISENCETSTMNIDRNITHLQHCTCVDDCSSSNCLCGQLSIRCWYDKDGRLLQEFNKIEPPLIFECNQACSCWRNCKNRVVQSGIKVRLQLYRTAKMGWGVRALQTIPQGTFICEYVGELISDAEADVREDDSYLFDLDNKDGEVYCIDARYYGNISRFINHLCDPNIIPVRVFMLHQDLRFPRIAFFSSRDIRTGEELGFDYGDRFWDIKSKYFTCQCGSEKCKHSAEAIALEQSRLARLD
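Methyltransferase reactions run at room temperature for 2 h (20 nM enzyme, 500 nM biotin-H3K9 peptide, 20 uM SAM) after a 15 min compound preincubation; product detected by AlphaScreen beads and anti-H3K9me1 antibody.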
Numbers stand for hits; i = inactive; ? = inconclusive; nt = not tested or not shown; [ ] = another dose, or the depositor's remark. The call rests on the fitted dose curve; in most records, active means well fitted curve in the direction sought with a large enough effect; inconclusive means small, poorly fitted or top-dose-only effect, or another doubt; inactive means no such curve, though single readings can be large; an effect the other way counts as inactive or inconclusive.

SMILES	BAZ2B inh	Sfp inh	JMJD2A Tudor	HP1b chromo inh	L3MBTL1 block	G9a block
COCC(=O)Nc1nc2n(n1)C(c1ccccc1)CC(c1ccc(OC)cc1)N2 (stereo not given)	?	i	56µM	i	i	?
COc1cccc(/C=N/Nc2nc(C)cc(=O)[nH]2)c1OC	i	56.2µM	i	i	nt	i
COc1ccc(CNc2ncnc3ccc(-c4ccccc4C#N)cc23)c(OC)c1	nt	i	nt	nt	nt	i[0.501 µM]
COc1ccc(-c2cc(-c3nc4ccccn4c3NCc3ccccc3)ccc2OC)cc1	nt	nt	32µM	?	?	nt
Nc1nonc1C(=O)N/N=C/c1ccc(Br)o1	i	i	i	i	i	i
CC(=O)Nc1ccc(SCCN2CCN(CCc3ccccc3)CCC2=O)cc1	nt	50µM	?	i	nt	nt
COc1ccc(N2CCN(C(=O)c3cccnc3SCc3cccc(Br)c3)CC2)cc1	?	i	22µM	?	nt	13µM
COc1ccc(N/N=C(/C#N)S(=O)(=O)C(C)(C)C)cc1	i	i	i	i	nt	50µM
Cc1ccccc1NC(=O)Nc1cccs1	i	22.4µM	i	i	?	?
CC(C)c1ccc(CN2CCN(S(=O)(=O)c3ccc(Cl)s3)CC2)cc1	i	nt	i	i	i	i[2.33 µM]
S=C(NCCCc1cnc[nH]1)NCCCN(Cc1ccc(Cl)c(Cl)c1)c1ccccn1	nt	nt	45µM	nt	nt	nt
Cc1cccc(NC(=O)NCc2ccc3c(c2)cc(C)n3C)c1	?	50µM	?	i	?	?
Cn1c(=O)c(C(=O)NCCc2ccc(Cl)cc2)c(O)c2ccccc21	i	?	i	i	i	i
Clc1cccc(CNc2ncnc3c2nc2n3CCCC2)c1	i	nt	i	i	nt	i
CCOc1cccc(/C=N/NS(=O)(=O)c2ccc(C)c([N+](=O)[O-])c2)c1O	nt	56.2µM	i	i	i	?
COc1cc(/C=N/NS(=O)(=O)c2ccc(C)c([N+](=O)[O-])c2)ccc1O	nt	i	i	i	i	?
O=S(=O)(c1cccc2nsnc12)N1CCOCC1	i	i	i	i	i	i
Cc1cccc(NS(=O)(=O)c2ccc3[nH]c(=O)ccc3c2)c1C	i	nt	i	i	nt	i
CC1(C)Oc2ccc3ccc(=O)oc3c2-c2cn[nH]c21	i	i	i	i	i[11.4 µM]	?
COc1ccc(OC)c(C2CC(c3c(-c4ccccc4)c4cc(Cl)ccc4[nH]c3=O)=NN2S(C)(=O)=O)c1 (stereo not given)	i	45µM	i	i	i	i
Cc1ccc(S(=O)(=O)/N=C2/C=C(Sc3ncn[nH]3)C(=O)c3ccccc32)cc1	45µM	3.2µM	2.8µM	8.9µM	i	0.56µM
Nc1cnccc1C(=O)O	?	25µM	?	i	?	?
O=C(CCC(=O)c1ccc(Cl)cc1)OCn1nnc2ccccc2c1=O	nt	nt	i	i	i	nt
O=C(c1ccc2ccccc2n1)N1CCN(c2ccccn2)CC1	i	i	i	i	nt	i
CN(C)S(=O)(=O)c1cccc(CSCc2cccc(S(=O)(=O)N(C)C)c2)c1	i	i	i	i	nt	i
SMILES	BAZ2B inh	Sfp inh	JMJD2A Tudor	HP1b chromo inh	L3MBTL1 block	G9a block
Cc1ccc(C)c(NC(=O)CSc2nccn2-c2cccc(C)c2C)c1	10µM	nt	?	?	nt	17.8µM
N#CC1=C(N)NC(SCc2ccc(Cl)cc2)=C(C#N)C12CCCCC2	i	i	?	i	i	i
Cc1ccc(CN2CCN(C3CCOCC3)CC2CCO)cc1 (stereo not given)	i	i	i	i	i	nt
O=C(Nc1ccc2oc(-c3cccnc3)nc2c1)c1ccccc1F	i	nt	i	i	nt	i
N#C/C(=C\c1cccs1)C(=O)NCc1ccccc1	i	i	40µM	i	i	i
CN(C(=O)COC(=O)CSc1cc(Cl)ccc1Cl)c1c(N)n(Cc2ccccc2)c(=O)[nH]c1=O	i	nt	i	i	i	7.1µM
O=C(Nc1c(F)cc(F)cc1Br)c1cc(S(=O)(=O)N2CCN(c3ccccn3)CC2)ccc1F	?	i	?	i	i	50.1µM
COc1cccc(NCc2cccn2-c2nnc(N3CCC(C)CC3)s2)c1	i	nt	i	i	nt	?
S=c1[nH]nc(COc2ccccc2)n1/N=C/c1ccc(Cl)c(Cl)c1	i	56µM	?	?	nt	13µM
CCCCc1ccc(N=N/C(C(=O)Nc2ccc(NC(C)=O)cc2OC)=C(/C)O)cc1	?	i	?	i	i	35.5µM
O=C(COC(=O)c1cncc(Br)c1)NCc1ccc(F)cc1	i	i	i	i	i	i
Oc1ccc(/C=C/c2ccc3cccc(O)c3n2)cc1Br	i	i	i	i	nt	i
CCN(C(=O)c1cc(Cl)ccc1Cl)C1CCS(=O)(=O)C1 (stereo not given)	i	nt	i	i	i	i
Cc1ccccc1NC(=S)NCCSc1ccc(Cl)cc1	?	i	89µM	i	nt	i
CCOC(=O)Cn1c2[n+](c3ccccc31)CC(O)CS2 (stereo not given)	?	i	45µM	i	nt	?
COc1ccc(/C(O)=C2\C(=O)C(=O)N(CCN(C)C)C2c2cccc(OC)c2OC)cc1Cl (stereo not given)	?	i	?	i	i	44.7µM
O=[N+]([O-])c1ccc(S(=O)(=O)N2CCN(c3nc(-c4cccs4)nc4ccccc34)CC2)cc1	nt	nt	i	i	nt	nt
Cc1ccc(NC2=C(Cl)C(=O)OC2OC(=O)c2ccccc2)c(C)c1 (stereo not given)	nt	50.1µM	i	i	nt	?
S=c1[nH]ncn1/N=C/c1cccc(Oc2ccccc2)c1	i	i	45µM	?	nt	i
Cc1cc(C)cc(OCC(=O)Nc2nc(-c3ccccn3)cs2)c1	i	nt	i	i	i	22µM
CCC(CCC(C)C1CCC2C3CCC4CC(O)CC[C@@]4(C)C3CC[C@@]12C)C(C)C (stereo not given in full)	nt	i	nt	nt	nt	nt
O=c1c2ccccc2oc2cc(O)c(C3COCC(CO)C(O)C(O)C3O)c(O)c12 (stereo not given)	nt	79.4µM	nt	nt	nt	nt
CCn1c(SCC(=O)c2ccc(OC)cc2)nnc1C1CC1	i	i	100µM	i	i	i[12.7 µM]
CC(=O)c1cccc(NC(=O)C2C3C=CC(C4CC34)C2C(=O)O)c1 (stereo not given)	i	14µM	i	i	i	i
CC(=O)N(C(C)=O)S(=O)(=O)c1ccc(N=NN2CCCCC2)cc1	i	i	i	i	i	i
Cc1ccc2ncc3c(-c4ccc(F)cc4)nn(CC(=O)Nc4ccccc4C)c3c2c1	i	nt	i	i	nt	i
O=C1c2oc3ccccc3c(=O)c2C(c2ccc(Br)cc2)N1c1ccccn1 (stereo not given)	i	nt	i	i	nt	i
Cn1cccc1C(=O)N1CCC[C@@]2(CCN(C(=O)Nc3cccc(C#N)c3)C2)C1	nt	i	nt	nt	nt	i[12.7 µM]
C/C(CC(=O)Nc1ccc(N(C)C)cc1)=N\NC(=O)c1ccc(C(C)(C)C)cc1	?	i	i	i	i	nt
CCCCOc1ccc2ccccc2c1C=O	i	i	i	i	i	i[12.7 µM]

From PubChem BioAssay
